The source made the active and inactive calls. Unless noted, the rule behind the calls is not given here.
Legend:
[1] = anti-His antibody binders, primary screen, artefact control for SMM control protein annotation, biochemical, small-molecule microarray, 635 nm fluorescence (AID 1128); details: anti-His Alexa647 antibody binding, higher = more signal;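 note: score merges feature fluorescence with signal-to-noise for each printed compound spot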
[2] = system: Human papillomavirus type 1a E7 protein (residues 1-88); experiment: HPV1a E7 small-molecule binders, primary screen, biochemical, small-molecule microarray, residues 1-88, 635 nm (AID 1129); details: small-molecule microarray binding, fluorescence 635 nm; higher = more signal
[3] = target: Focal adhesion kinase 1 (Homo sapiens) (UniProt Q05397); experiment: small-molecule microarray binders of FAK, primary screen, biochemical, 635/667 nm fluorescence, BSA, DTT (AID 1130); details: PTK2 binding, 635 nm fluorescence, higher = more signal;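 note: composite of spot emission at 667 nm and signal to noise over triplicate slides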
[4] = system: Fibrinogen (Alexa647-labelled); experiment: fibrinogen binders on compound microarrays, profiling panel, artefact control for SMM control-protein annotation, biochemical, small-molecule microarray, 635/667 nm fluorescence (AID 1131); details: fibrinogen-A647 binding fluorescence, higher = more signal;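 note: z-score merges 667 nm fluorescence with per-spot signal-to-noise over triplicate slides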
[5] = target: Follistatin (Homo sapiens) (UniProt P19883); experiment: follistatin binders on small-molecule microarrays, primary screen, biochemical, small-molecule microarray, 635/667 nm fluorescence (AID 1132); details: FST binding, 635 nm fluorescence, higher = more signal
[6] = target: Fibroblast growth factor 2 (Homo sapiens) (UniProt P09038); experiment: FGF2 binders on small-molecule microarrays, primary screen, biochemical, small-molecule microarray, 635/667 nm fluorescence (AID 1133); details: small-molecule microarray binding, FGF2, fluorescence 635/667; higher = more signal
[7] = mitochondrial membrane potential change in A549 cells, profiling panel, cell-based, JC-1 fluorescence, basal, 24 h, 100 nL (AID 1138); details: higher = more signal;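 note: A549 lung adenocarcinoma cells under basal conditions with no added stimulus; test concentration not given here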
Lefty1 = Lefty1 binders on small-molecule microarrays, primary screen, biochemical, small-molecule microarray, 635/667 nm fluorescence (AID 1139); details: small-molecule microarray binding, fluorescence 635/667; higher = more signal
[8] = system: wheat germ agglutinin (Triticum aestivum), Alexa647-labelled; experiment: wheat germ agglutinin binders on compound microarrays, profiling panel, artefact control for SMM control-protein annotation, biochemical, small-molecule microarray, 635/667 nm fluorescence (AID 1140); details: WGA-A647 binding, 635 nm fluorescence, higher = more signal;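 note: score merges 667 nm feature emission with signal to noise over triplicate slides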
[9] = target: Luciferin 4-monooxygenase (Photinus pyralis) (UniProt P08659); experiment: firefly luciferase enzyme inhibitors, primary screen, biochemical, luminescence, purified enzyme, 2006 set (AID 1141); details: SteadyGlo luminescence, 30 min, higher = more signal, called active from +8 up or from −8 down;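 note: cell-free assay with purified firefly luciferase at 100 ng per well in PBS; test concentration not given here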
[10] = system: Wnt5a (protein binding on small-molecule microarray); experiment: Wnt5a binders on small-molecule microarray, primary screen, biophysical, 635/667 nm fluorescence (AID 1142); details: 635 nm fluorescence, higher = more signal;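 note: fluorescence read at 667 nm with signal to noise per printed feature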
[11] = cell viability in Huh7 cells, primary screen, cytotoxicity control for HCV replication inhibitor project, CellTiter-Glo luminescence, basal, 48 h (AID 1143); details: Huh7 HCV replicon, higher = more signal, called active from +8 up or from −8 down;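 note: Huh7 hepatoma cells carrying a hepatitis C replication reporter with no stimulus; test concentration not given here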
[12] = P. aeruginosa biofilm formation inhibitors, primary screen, PAO1 strain, BacTiter-Glo luminescence, LB-PBS (AID 1144); details: 12 h, higher = more signal
[13] = CREB reporter modulators without forskolin, primary screen, cell-based, PC12, CRE-LacZ reporter, unstimulated (AID 1145); details: no forskolin, luminescence, 4.5 h, higher = more signal, called active from +8 up or from −8 down
[14] = CREB reporter modulators under forskolin, primary screen, cell-based, PC12, CRE-LacZ reporter, forskolin-stimulated (AID 1146); details: luminescence, 4.5 h, higher = more signal, called active from +8 up or from −8 down;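 note: PC12 cells with 6xCRE LacZ reporter stimulated by forskolin 10 µM; beta-galactosidase reporter signal reflecting CREB driven transcription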
[15] = target: Streptavidin (Streptomyces avidinii) (UniProt P22629); experiment: streptavidin binders on small-molecule microarray, primary screen, artefact control for SMM compound annotation, biophysical, 635/667 nm fluorescence (AID 1147); details: streptavidin binding, higher = more signal;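 note: signal reflects streptavidin binding to arrayed compounds as a control protein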
[16] = small-molecule binders of probe aInhba, primary screen, biochemical, small-molecule microarray, 635/667 nm fluorescence (AID 1148); details: higher = more signal;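 note: score merges 667nm spot fluorescence with signal-to-noise for antibody binding to printed compounds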
Torsin-1A (Homo sapiens) [17] = target: Torsin-1A (Homo sapiens) (UniProt O14656); experiment: torsin A binders from cell lysate, primary screen, small-molecule microarray, wild-type, 635/667 nm (AID 1149); details: COS7 hTOR1A-WT lysate, 635 nm fluorescence, higher = more signal
Torsin-1A (Homo sapiens) [18] = target: Torsin-1A (Homo sapiens) (UniProt O14656); experiment: small-molecule binders of mutant TOR1A in lysate, primary screen, cell lysate, small-molecule microarray, COS7 lysate, 635/667 nm fluorescence (AID 1150); details: COS7 hTOR1A mutant lysate, 635 nm fluorescence, higher = more signal;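 note: score pools 667 nm emission and signal to noise measuring lysate protein binding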
[19] = system: Sonic hedgehog protein (Shh); experiment: small-molecule binders of Shh protein, primary screen, biochemical, small-molecule microarray, 635/667 nm fluorescence (AID 1151); details: small-molecule microarray binding, 635 nm fluorescence; higher = more signal;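 note: Shh protein binding to compounds spotted on small-molecule microarray slides; score combines spot fluorescence intensity with signal-to-noise across triplicate slides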

Follistatin (Homo sapiens), sequence (P19883 whole entry, looked up): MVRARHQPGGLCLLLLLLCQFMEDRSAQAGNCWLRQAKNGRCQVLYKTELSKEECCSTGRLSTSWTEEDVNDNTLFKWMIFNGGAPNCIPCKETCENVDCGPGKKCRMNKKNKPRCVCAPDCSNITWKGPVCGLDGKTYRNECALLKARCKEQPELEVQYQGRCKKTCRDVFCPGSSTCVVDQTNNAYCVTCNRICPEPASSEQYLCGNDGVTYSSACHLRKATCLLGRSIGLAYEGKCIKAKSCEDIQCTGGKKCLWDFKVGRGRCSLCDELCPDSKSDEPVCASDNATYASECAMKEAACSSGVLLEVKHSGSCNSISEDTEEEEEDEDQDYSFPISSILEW
Focal adhesion kinase 1 (Homo sapiens), sequence (Q05397 whole entry, looked up): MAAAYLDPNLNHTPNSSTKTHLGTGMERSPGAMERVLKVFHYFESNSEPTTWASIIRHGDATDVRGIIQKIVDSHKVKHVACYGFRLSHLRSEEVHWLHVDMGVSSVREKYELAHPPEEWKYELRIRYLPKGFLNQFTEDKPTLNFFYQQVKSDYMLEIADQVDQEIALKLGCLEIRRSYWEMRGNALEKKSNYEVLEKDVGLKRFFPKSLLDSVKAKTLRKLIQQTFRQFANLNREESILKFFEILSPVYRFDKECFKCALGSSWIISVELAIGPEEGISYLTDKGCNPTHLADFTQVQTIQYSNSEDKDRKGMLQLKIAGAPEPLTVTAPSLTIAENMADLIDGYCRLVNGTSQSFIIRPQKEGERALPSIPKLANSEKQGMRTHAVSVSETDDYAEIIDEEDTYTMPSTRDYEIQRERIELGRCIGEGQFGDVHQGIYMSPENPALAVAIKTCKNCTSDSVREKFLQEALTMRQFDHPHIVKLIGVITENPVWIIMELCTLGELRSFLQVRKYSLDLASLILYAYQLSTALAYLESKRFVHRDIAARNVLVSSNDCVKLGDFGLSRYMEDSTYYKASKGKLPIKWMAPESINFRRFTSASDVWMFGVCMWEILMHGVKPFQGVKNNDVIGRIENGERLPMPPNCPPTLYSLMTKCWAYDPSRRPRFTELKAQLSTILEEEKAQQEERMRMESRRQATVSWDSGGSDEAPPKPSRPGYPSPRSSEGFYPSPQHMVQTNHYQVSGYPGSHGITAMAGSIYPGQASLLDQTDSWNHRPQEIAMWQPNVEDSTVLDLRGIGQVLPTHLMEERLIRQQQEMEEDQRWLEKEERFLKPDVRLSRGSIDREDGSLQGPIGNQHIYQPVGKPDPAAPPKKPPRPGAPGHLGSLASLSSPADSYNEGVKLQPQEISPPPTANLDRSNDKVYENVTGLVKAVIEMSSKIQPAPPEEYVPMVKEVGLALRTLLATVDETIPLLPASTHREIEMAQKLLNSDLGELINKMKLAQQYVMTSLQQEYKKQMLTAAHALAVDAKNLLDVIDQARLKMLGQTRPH
Streptavidin (Streptomyces avidinii), sequence (P22629 whole entry, looked up): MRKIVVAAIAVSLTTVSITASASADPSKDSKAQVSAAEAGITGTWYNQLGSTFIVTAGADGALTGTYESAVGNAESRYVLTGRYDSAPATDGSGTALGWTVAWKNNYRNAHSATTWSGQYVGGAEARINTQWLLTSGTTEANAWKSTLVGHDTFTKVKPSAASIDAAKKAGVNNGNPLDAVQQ
Luciferin 4-monooxygenase (Photinus pyralis), sequence (P08659 whole entry, looked up): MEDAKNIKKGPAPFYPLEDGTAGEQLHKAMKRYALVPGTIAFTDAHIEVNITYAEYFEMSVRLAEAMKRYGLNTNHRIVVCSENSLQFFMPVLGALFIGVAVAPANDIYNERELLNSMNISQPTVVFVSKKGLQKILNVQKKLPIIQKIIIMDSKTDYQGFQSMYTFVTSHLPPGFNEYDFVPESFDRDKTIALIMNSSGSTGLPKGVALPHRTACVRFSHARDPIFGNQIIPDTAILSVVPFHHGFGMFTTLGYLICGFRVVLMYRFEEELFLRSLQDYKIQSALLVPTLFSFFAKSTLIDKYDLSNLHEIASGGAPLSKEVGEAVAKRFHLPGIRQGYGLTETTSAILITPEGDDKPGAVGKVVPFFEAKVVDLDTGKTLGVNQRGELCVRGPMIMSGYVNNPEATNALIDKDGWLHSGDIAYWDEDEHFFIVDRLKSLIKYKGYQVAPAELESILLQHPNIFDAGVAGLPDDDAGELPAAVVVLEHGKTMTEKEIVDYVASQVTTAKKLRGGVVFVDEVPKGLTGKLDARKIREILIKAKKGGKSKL
Fibroblast growth factor 2 (Homo sapiens), sequence (P09038 whole entry, looked up): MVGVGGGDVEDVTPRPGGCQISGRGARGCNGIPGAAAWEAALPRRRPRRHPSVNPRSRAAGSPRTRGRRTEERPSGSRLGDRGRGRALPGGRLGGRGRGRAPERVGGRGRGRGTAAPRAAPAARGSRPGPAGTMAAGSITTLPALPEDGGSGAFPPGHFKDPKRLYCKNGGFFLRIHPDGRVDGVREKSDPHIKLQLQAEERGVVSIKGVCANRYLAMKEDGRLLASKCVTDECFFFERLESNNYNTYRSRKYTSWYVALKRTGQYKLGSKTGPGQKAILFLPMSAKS
Torsin-1A (Homo sapiens), sequence (O14656 whole entry, looked up): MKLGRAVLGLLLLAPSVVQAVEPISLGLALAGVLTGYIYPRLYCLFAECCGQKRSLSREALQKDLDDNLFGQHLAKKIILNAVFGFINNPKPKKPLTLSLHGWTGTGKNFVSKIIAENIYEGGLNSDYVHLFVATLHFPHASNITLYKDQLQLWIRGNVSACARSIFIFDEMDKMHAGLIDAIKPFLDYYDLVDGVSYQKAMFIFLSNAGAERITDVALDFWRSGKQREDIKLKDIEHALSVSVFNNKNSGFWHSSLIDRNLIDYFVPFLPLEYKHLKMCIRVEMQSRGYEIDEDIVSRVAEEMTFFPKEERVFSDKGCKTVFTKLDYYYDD

| SMILES | composite z-score [1] | composite z-score [2] | composite z-score [3] | composite z-score [4] | composite z-score [5] | composite z-score [6] | z-score [7] | composite z-score (Lefty1) | composite z-score [8] | z-score [9] | composite z-score [10] | z-score [11] | z-score [12] | z-score [13] | z-score [14] | composite z-score [15] | composite z-score [16] | composite z-score (Torsin-1A (Homo sapiens) [17]) | composite z-score (Torsin-1A (Homo sapiens) [18]) | composite z-score [19] |
| --- | --- | --- | --- | --- | --- | --- | --- | --- | --- | --- | --- | --- | --- | --- | --- | --- | --- | --- | --- | --- |
| COCCCNC(=O)[C@]1(Cc2ccccc2)N=C(c2ccc(OCCCO)cc2)O[C@@H]1c1ccccc1CN=[N+]=[N-] | 2.51 | 1.14 | 0.802 | 0.957 | 1.31 | 1.46 | 1.16 | -0.0031 | 0.963 | -0.932 (inactive) | 0.703 | -3.68 (inactive) | -0.0105 (inactive) | -0.09 (inactive) | -1.03 (inactive) | 1.31 | 0.491 | 0.52 | 0.82 | -0.147 |
| COC(=O)[C@@]1(Cc2ccccc2)[C@H]2c3cc(C(=O)N4CCCC4)n(Cc4ccc(O)c(OC)c4)c3C[C@H]2CN1C(=O)c1ccccc1 | 0.882 | 1.27 | 0.553 | -0.685 | 0.284 | -0.638 | 1.15 | -0.0456 | 0.504 | 1.04 (inactive) | 0.343 | -2.34 (inactive) | 0.633 (inactive) | 2.5 (inactive) | 0.333 (inactive) | 0.211 | 0.198 | -0.0034 | 0.0381 | -1.39 |
| O=C1[C@H]2C=C(Br)[C@H](C[C@@H]2OCCCCCCO)[C@@]12CO2 | -0.847 | -1.57 | -0.191 | -1.94 | -0.266 | 0.263 | -0.363 | -0.406 | -2.03 | 0.364 (inactive) | 0.255 | 0.993 (inactive) | 0.41 (inactive) | 0.577 (inactive) | 1.71 (inactive) | -0.29 | -0.024 | 0.36 | 0.12 | 0.129 |
| CCCCC(=C=CC[C@H](O)c1cccc(OCCO)c1)C[C@H](O)c1ccccn1 | 0.536 | -0.0708 | -0.0538 | 0.538 | 0.346 | 0.257 | 0.782 | 0.38 | 0.0704 | -0.167 (inactive) | 0.11 | -2.42 (inactive) | -0.478 (inactive) | 0.685 (inactive) | -0.738 (inactive) | 0.329 | -0.101 | 0.147 | 0.704 | 0.577 |
| COCCCNC(=O)[C@@]1(Cc2ccccc2CN=[N+]=[N-])N=C(c2ccc(OCCCO)cc2)O[C@H]1c1ccccc1CN=[N+]=[N-] | 2.03 | 1.19 | 0.125 | 0.922 | 0.63 | -0.263 | -0.556 | 0.0147 | 0.28 | -2.66 (inactive) | 1.08 | -5.48 (inactive) | -1.5 (inactive) | 0.76 (inactive) | -1.68 (inactive) | 0.521 | -0.0195 | 0.0552 | 0.511 | -0.933 |

From PubChem BioAssay
